Reference: ChEMBL document CHEMBL3988442, “University of Dundee, Small-Polar-MMV Screening Library” (2021)
For some assays here: Measured potencies and affinities stand elsewhere.

Assays:
Set-up in all cases: scale not given: direction of the effect not stated beside the values
[1] = molecular target: Protein translocase subunit SecA (Escherichia coli (strain K12)) (UniProt P10408); test: Assay to Identify E. coli SecA ATPase Inhibitors; assay type: functional; settings: 30 µM
[2] = molecular target: T1, Ubiquitin-activating enzyme e1, putative (Leishmania donovani (strain BPK282A1)) (UniProt E9BSI1); test: Leishmania donovani Ubiquitin Activating Enzyme (LdE1); assay type: functional; settings: 30 µM
T1 sequence (whole entry): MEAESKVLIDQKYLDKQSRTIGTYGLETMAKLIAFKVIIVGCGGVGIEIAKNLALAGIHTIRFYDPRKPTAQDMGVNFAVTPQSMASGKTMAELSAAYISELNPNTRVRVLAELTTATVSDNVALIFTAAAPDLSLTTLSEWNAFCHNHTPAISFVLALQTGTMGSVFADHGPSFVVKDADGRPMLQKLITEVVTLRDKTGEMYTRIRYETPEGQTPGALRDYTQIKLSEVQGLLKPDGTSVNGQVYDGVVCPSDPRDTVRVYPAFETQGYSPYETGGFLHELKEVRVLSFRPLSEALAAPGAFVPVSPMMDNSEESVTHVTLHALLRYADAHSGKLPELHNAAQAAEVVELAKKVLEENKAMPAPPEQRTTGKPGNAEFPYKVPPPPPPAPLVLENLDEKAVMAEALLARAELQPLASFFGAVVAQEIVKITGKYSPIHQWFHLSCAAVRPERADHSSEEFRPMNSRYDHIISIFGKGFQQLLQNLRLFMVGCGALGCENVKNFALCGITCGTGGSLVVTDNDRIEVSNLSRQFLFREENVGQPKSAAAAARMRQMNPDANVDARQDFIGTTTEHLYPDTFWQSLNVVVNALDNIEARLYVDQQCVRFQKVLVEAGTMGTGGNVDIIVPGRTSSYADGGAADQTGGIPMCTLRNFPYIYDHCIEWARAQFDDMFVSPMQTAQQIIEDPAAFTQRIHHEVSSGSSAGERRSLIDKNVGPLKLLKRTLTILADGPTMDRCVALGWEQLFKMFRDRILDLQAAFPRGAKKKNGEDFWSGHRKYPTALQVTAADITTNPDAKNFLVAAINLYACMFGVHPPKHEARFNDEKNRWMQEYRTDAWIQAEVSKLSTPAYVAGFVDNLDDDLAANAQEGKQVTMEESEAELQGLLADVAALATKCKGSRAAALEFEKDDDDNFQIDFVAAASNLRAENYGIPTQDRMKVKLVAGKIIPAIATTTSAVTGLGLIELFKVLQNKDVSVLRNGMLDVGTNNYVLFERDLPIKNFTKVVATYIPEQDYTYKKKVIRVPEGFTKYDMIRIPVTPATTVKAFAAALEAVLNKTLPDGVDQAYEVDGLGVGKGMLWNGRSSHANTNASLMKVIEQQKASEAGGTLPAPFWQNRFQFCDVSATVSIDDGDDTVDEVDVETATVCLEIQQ

[3] = molecular target: AMP-activated protein kinase, AMPK (Homo sapiens) (UniProt P54646+O43741+P54619+Q9UGJ0+Q9Y478+Q13131+Q9UGI9); test: AMP-dependent Kinase enzyme assay. An in vitro enzyme assay that detects ADP turnover that is directly proportional to AMPK activity. This uses naive AMPK that is activated during the assay with MK-8722; assay type: functional; settings: 30 µM
[4] = molecular target: Sialic acid-binding Ig-like lectin 9 (Homo sapiens) (UniProt Q9Y336); test: Hs-Siglec9 ALPHAscreen SOP 20170721; settings: 10 µM
Sialic acid-binding Ig-like lectin 9 (Homo sapiens), sequence (Q9Y336 whole entry): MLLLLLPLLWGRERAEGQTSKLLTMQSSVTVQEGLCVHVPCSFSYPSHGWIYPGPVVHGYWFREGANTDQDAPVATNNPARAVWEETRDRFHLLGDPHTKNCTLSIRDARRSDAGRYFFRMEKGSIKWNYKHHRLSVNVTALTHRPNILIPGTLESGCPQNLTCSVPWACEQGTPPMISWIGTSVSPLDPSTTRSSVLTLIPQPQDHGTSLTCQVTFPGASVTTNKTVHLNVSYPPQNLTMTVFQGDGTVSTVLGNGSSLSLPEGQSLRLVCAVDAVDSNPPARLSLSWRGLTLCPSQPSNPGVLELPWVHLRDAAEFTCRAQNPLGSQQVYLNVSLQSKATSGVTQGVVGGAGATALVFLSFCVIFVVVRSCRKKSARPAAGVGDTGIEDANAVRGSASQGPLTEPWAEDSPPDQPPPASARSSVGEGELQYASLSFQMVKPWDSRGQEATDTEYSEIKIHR

Trypanosoma cruzi = test: Trypanosoma cruzi phosphomannomutase and mannose-1-phosphate guanylyltransferase assay; assay type: functional; settings: 10 µM
[5] = molecular target: T2, Arginase-2, mitochondrial (Homo sapiens) (UniProt P78540); test: in vitro enzyme assay to detect the production of urea directly proportional to the activity of Arginase II; assay type: functional; settings: 33.3 µM; further: in the data most compounds retested in dose-response had high values
T2 sequence (whole entry): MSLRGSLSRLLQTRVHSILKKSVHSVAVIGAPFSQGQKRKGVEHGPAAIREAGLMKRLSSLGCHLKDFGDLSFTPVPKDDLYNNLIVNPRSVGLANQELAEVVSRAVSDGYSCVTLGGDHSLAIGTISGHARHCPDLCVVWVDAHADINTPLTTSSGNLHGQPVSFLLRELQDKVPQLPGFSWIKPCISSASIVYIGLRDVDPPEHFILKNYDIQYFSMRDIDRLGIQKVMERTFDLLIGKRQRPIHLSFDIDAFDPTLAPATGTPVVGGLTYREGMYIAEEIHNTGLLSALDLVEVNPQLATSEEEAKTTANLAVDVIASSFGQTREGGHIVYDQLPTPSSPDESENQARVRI

[6] = molecular target: T3, Proteasome subunit beta (Trypanosoma cruzi) (UniProt O96673); test: Trypanosoma cruzi proteasome chymotrypsin-like activity (TcProtChymo) assay.; further: in the data most compounds retested in dose-response had high values; assay type: functional; settings: 9.37 µM
T3 sequence (whole entry): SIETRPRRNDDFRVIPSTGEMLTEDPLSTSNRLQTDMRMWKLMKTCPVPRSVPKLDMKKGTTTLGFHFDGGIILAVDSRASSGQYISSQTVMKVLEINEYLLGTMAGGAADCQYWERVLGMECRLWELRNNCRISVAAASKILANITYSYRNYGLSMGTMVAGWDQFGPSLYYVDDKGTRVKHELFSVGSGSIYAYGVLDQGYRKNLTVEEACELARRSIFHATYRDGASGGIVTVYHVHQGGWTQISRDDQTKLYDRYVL

Homo sapiens = organism: Homo sapiens; test: To identify inhibition of the IFN signalling (Jak-Stat) pathway via expression of an eGFP reporter gene under the control of an IFN-stimulated response element (ISRE) containing MxA promoter.; assay type: functional; settings: 30 µM
[7] = molecular target: T4, Tyrosyl-tRNA synthetase, putative (Trypanosoma cruzi (strain CL Brener)) (UniProt Q4DSP6); test: Trypanosoma cruzi tyrosyl tRNA synthetase (TcYRS) _High Tyrosine SOP; assay type: functional; settings: 30 µM; further: in the data most compounds retested in dose-response had high values
T4 sequence (whole entry): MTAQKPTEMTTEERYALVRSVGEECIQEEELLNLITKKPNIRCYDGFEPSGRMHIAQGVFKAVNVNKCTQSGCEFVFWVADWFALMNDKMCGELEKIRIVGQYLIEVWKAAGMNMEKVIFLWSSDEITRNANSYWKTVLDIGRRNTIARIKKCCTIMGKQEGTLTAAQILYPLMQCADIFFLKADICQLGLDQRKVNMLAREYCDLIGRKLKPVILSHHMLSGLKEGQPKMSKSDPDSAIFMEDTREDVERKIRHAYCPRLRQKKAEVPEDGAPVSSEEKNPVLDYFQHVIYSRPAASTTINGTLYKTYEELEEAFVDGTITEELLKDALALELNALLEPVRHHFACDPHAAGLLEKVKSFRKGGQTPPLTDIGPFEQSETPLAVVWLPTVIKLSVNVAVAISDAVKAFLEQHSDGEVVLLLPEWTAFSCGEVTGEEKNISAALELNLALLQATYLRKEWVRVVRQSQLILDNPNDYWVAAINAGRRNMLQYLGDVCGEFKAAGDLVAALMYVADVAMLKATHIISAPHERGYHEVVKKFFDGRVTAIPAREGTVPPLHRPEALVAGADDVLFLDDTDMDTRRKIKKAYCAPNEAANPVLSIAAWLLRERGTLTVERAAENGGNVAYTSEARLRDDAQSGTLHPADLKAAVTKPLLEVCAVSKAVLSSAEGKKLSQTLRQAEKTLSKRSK

[8] = molecular target: T4, Tyrosyl-tRNA synthetase, putative (Trypanosoma cruzi (strain CL Brener)); test: Trypanosoma cruzi tyrosyl tRNA synthetase (TcYRS) SOP; assay type: functional; settings: 30 µM
[9] = molecular target: Chromo domain-containing protein 1 (Saccharomyces cerevisiae (strain ATCC 204508 / S288c) (Baker's yeast)) (UniProt P32657); test: ScCHD-1 Enzyme Inhibition Assay; assay type: functional; settings: 30 µM; further: in the data most compounds retested in dose-response had high values
Chromo domain-containing protein 1 (Saccharomyces cerevisiae (strain ATCC 204508 / S288c) (Baker's yeast)), sequence (P32657 whole entry, the tested form may be a part): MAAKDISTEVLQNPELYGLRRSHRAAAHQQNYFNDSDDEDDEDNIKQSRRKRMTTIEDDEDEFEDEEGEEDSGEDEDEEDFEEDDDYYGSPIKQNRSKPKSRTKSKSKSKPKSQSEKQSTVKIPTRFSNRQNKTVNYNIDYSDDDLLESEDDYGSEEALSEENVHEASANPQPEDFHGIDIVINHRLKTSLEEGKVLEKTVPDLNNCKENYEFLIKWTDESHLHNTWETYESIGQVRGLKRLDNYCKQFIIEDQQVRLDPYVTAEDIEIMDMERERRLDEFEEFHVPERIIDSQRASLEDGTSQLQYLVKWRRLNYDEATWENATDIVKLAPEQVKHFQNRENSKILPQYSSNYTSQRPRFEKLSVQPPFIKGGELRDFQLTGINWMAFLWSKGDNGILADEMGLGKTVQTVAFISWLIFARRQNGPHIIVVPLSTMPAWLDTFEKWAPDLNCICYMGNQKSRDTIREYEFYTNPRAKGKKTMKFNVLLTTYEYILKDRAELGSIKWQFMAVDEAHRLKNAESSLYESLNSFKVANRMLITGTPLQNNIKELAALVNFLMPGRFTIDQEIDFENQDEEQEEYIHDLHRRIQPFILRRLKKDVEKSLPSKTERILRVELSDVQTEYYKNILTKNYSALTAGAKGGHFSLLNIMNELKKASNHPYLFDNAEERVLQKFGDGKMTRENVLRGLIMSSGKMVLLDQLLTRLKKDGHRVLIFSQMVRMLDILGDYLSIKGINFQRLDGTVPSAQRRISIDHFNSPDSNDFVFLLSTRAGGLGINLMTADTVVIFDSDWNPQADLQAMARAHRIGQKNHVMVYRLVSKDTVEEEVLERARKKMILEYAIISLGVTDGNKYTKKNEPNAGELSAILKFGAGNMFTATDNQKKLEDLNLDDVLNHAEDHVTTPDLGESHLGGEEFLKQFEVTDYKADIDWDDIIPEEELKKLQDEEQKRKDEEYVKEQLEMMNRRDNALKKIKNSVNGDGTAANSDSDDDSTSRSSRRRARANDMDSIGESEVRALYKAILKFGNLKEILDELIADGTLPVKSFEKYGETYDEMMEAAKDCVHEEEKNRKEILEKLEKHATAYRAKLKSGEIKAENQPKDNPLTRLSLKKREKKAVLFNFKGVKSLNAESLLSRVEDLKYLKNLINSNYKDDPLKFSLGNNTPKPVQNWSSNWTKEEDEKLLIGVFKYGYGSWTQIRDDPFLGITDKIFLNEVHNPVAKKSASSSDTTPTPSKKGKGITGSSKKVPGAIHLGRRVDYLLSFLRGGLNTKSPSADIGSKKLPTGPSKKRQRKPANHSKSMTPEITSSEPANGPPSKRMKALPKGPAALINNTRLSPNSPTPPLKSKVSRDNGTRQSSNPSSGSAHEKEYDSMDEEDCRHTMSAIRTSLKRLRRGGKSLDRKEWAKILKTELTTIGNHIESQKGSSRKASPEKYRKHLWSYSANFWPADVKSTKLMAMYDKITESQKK

Protein translocase subunit SecA (Escherichia coli (strain K12)), sequence (P10408 whole entry): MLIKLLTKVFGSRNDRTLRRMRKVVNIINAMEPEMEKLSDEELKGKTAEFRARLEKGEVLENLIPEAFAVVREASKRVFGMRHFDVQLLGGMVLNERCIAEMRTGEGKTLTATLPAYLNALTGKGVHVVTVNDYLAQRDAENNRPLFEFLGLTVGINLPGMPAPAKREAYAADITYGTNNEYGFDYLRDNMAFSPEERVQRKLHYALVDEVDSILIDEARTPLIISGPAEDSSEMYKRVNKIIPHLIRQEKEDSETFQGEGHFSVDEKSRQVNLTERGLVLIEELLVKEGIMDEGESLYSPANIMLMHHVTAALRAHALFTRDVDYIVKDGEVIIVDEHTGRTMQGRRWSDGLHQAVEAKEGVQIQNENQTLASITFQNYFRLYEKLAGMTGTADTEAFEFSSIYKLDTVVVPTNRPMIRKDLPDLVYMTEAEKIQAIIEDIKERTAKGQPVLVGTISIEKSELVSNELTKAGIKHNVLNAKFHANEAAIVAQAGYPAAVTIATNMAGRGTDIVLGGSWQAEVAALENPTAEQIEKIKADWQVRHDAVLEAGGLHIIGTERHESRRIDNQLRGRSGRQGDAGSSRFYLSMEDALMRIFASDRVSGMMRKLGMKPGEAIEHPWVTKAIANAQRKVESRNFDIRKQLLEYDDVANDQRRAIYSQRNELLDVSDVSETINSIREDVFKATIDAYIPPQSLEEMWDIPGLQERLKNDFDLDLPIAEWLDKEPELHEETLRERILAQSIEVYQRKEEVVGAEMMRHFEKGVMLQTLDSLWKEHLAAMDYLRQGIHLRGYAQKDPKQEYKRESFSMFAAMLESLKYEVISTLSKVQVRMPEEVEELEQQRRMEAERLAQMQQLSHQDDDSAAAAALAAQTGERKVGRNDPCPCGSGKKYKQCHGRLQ

SMILES	Percent Effect [1]	Percent Effect [2]	Percent Effect [3]	Percent Effect [4]	Percent Effect (Trypanosoma cruzi)	Percent Effect [5]	Percent Effect [6]	Percent Effect (Homo sapiens)	Percent Effect [7]	Percent Effect [8]	Percent Effect [9]
c1cc(-c2cnccn2)cc(-c2ccn(CCN3CCCC3)n2)c1	-2.8%	-21.6%	3.09%	2.06%	-1.54%	-10.9%	6.9%	0.332%	14.3%	7.32%	-0.216%
Cc1nn(C)c2sc(C(=O)N3CCCC(n4ccnc4C)C3)cc12 (stereo not given)	-3.87%	7.89%	3.55%	2.66%	2.82%	-5.92%	8.92%	24.3%	4.25%	5.2%	-4.45%
NC(=O)CN1CCCN(C(=O)c2ccn(-c3ccccc3)n2)CC1	0.801%	9.72%	-1.01%	12.3%	1.26%	9.71%	11.9%	13.7%	5.26%	7.69%	-4.05%
CCN(Cc1cccc(Cl)c1)Cc1nc2c(cnn2C)c(=O)[nH]1	-5.2%	15.6%	3.13%	-4.85%	-0.49%	-1.47%	15.4%	-5.75%	3.81%	18.8%	-17.4%
Cc1cc(N2CCC(N(C)C(=O)Nc3ccccc3)CC2)nc(C)n1	-4.81%	8.22%	12.3%	-3.15%	-1.18%	6.36%	12.8%	6.79%	4.3%	10%	-2.89%
Cc1ccc(CC2CCCN2CC(=O)NCc2cccnc2)cc1 (stereo not given)	-4.01%	2.63%	5.21%	3.98%	1.66%	-5.92%	14.1%	-8.66%	4.25%	13%	-4.98%
COc1ccc(CNC(C)c2ccc3[nH]c(=O)[nH]c3c2)cc1 (stereo not given)	0.617%	-5.41%	-4.65%	13.3%	1.23%	-6.81%	0.36%	22.4%	1.48%	1.24%	-9.21%
CCc1cnc(CN(C(C)=O)C2CCN(CCc3cnn(C)c3)C2)o1 (stereo not given)	-2.73%	18.4%	-1.21%	-1.24%	-1.21%	2.16%	9.56%	-1.17%	7.39%	18.5%	-6.82%
Cc1nc(C)n(CC2CCCCN2CC(=O)N(C)Cc2ccco2)n1 (stereo not given)	-1.21%	0%	13.5%	5.38%	2.45%	0.21%	11.9%	5.11%	0%	-2.35%	-7.89%
CC(N(C)Cc1nc2c(cnn2C)c(=O)[nH]1)C(C)(C)C (stereo not given)	-4.87%	13.5%	-4.12%	2.57%	-10.1%	2.03%	7.72%	24.6%	-1.98%	3.66%	-4.7%
